# Results filed as inconclusive are left out. Entries that show only a call come without a potency. Activity calls are given as the source filed them. Unless noted, calls come from the whole dose curve.
# Experiments:
# [1] = qHTS for Inhibitors of the Functional Ribonucleoprotein Complex (vRNP) of Lymphocytic Choriomeningitis Arenaviruses (LCMV): Viability assay - alamar blue signal for LCMV Primary Screen (AID 1347085; calls by dose curve; tested in HEK293 reporter line; note: nearly all actives have a fitted effect of over 80% in size; note: potency is the fitted concentration of half-maximal effect)
# [2] = Cytotoxicity counterscreen for inhibitors of SARS-CoV-2 cell entry (AID 1645845); note: nearly all actives have a fitted effect of over 50% in size
# Procedure, shortened: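 Expi293F/hACE2 cells seeded overnight; cpd pin-transferred in DMSO, 1 h preincubation, + media, 48 h 37 C 5% CO2; ATPLite 1step luminescence; normalized to cells and no cells.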
# [3] = Primary qHTS to identify inhibitors of SARS-CoV-2 cell entry (AID 1645846); details: activity change, negative = inhibition: at 57.1 µM (top of the series) unless noted; note: nearly all actives have a fitted effect of over 45% in size; note: potency is the fitted concentration of half-maximal effect
# Procedure, shortened: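 Entry measured by luciferase signal 48 h after adding SARS-CoV-2-S pseudotyped MLV particles to HEK293-ACE2 cells preincubated 1 h with compounds. Normalisation: bald particles and spike particles.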
# [4] = target: Nucleoprotein (Lymphocytic choriomeningitis virus (strain Armstrong)) (UniProt P09992); assay: qHTS for Inhibitors of the Functional Ribonucleoprotein Complex (vRNP) of Lymphocytic Choriomeningitis Arenaviruses (LCMV): LCMV Primary Screen - GLuc reporter signal (AID 1347086); note: nearly all actives have a fitted effect of over 70% in size; note: potency is the fitted concentration of half-maximal effect
# [5] = High Content Imaging Cell-Based qHTS for Inhibitors of the mTORC1 Signaling Pathway in MEF (Tsc2-/-, p53-/-) Cells (AID 2666; active = well fitted curve in the direction sought with a large enough effect; an effect the other way counts as inactive or inconclusive;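 note: percent of cells scored positive for phospho-rpS6 Ser235/236 immunostaining by imaging; potency is the fitted concentration of half-maximal effect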)
# Procedure, shortened: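 Read-out: % positive cells per well, with thresholds from highest- and lowest-signal wells, based on phospho-rpS6 (Ser235/236) intensity normalized to Hoechst nuclear stain. Cells: Tsc2-/-, p53-/- MEFs carrying empty vector; compound 24 hrs, 37 degree Celsius.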
# [6] = High Content Imaging Cell-Based qHTS for Inhibitors of the mTORC1 Signaling Pathway in MEF Cells (AID 2667; active = well fitted curve in the direction sought with a large enough effect; an effect the other way counts as inactive or inconclusive; note: potency is the fitted concentration of half-maximal effect)
# Procedure, shortened: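 MEF (Tsc2-/-, p53-/-, WT Tsc2 re-expressed); cpd 24 h, 37 °C; PFA fix; Alexa-488 anti-p-rpS6 Ser235/236, PI, Hoechst; IN Cell imaging; Hoechst/Alexa-488 intensity ratio; % active cells, thresholds set from rapamycin and DMSO wells.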
# [7] = Validation screen for inhibitors of Lassa infection (AID 463096); note: potency is the fitted concentration of half-maximal effect
# [8] = target: M-phase phosphoprotein 8 (Homo sapiens) (UniProt Q99549); assay: qHTS Validation Assay for Inhibitors for MPP8 Chromodomain Interactions with Methylated Histone Tails (AID 488949; active = well fitted curve in the direction sought with a large enough effect; an effect the other way counts as inactive or inconclusive;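 note: AlphaScreen signal from MPP8 chromodomain bound to biotinylated H3K9me3 peptide; top concentration of the series differs between compounds; nearly all actives have a fitted effect of over 55% in size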)
# Procedure, shortened: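 AlphaScreen proximity signal from streptavidin donor and Ni-chelate acceptor beads (10 ug/mL each) reported binding of MPP8 to trimethyl-K9 H3(1-18) peptide, both at 50 nM. The complex formed 30 min before a 30 min compound exposure at room temperature, in PBS pH 7.4.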
# [9] = Inducers of the Endoplasmic Reticulum Stress Response (ERSR) in human glioma: Validation (AID 504836; active = well fitted curve in the direction sought with a large enough effect; an effect the other way counts as inactive or inconclusive)
# Procedure, shortened: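 Stably transfected U87-MG human glioma cells carrying a GRP78-based luminescent sensor were seeded at 1000 cells/well, pin-dosed with compounds and incubated 16 h. Luciferase reagent was then added, and end-point luminescence was read after 10 min at room temperature.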
# [10] = target: Glutaminase kidney isoform, mitochondrial (Homo sapiens) (UniProt O94925); assay: qHTS for Inhibitors of Glutaminase (GLS): LOPAC Validation (AID 624146; active = well fitted curve in the direction sought with a large enough effect; an effect the other way counts as inactive or inconclusive;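 note: glutamate product detected by oxidase and peroxidase coupled Amplex red fluorescence gain; nearly all actives have a fitted effect of over 60% in size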)
# Procedure, shortened: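 Assay buffer: 45 mM KH2PO4 pH 8.2, 0.02% Tween-20. hKGA acts on L-glutamine (1 mM solution added); product glutamate is reported by an oxidase/peroxidase Amplex Red coupling, with fluorescence taken at baseline and 30 min.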
# Sequence of Nucleoprotein (Lymphocytic choriomeningitis virus (strain Armstrong)) (P09992 whole entry, looked up): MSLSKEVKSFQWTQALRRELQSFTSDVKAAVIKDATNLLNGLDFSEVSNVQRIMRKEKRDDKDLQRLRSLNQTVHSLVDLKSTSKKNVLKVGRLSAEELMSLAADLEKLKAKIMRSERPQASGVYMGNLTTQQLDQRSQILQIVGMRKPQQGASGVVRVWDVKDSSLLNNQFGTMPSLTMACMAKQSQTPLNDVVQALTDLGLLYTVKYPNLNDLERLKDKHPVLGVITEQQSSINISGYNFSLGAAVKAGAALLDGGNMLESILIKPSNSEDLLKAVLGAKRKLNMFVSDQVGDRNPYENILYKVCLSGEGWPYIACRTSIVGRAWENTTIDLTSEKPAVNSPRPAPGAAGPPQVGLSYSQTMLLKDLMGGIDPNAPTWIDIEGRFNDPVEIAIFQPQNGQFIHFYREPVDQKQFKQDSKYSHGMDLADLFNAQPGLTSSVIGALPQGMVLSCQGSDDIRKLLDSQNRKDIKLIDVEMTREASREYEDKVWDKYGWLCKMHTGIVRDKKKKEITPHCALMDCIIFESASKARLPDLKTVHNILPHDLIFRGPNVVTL
# Sequence of Glutaminase kidney isoform, mitochondrial (Homo sapiens) (O94925 whole entry, looked up, canonical isoform): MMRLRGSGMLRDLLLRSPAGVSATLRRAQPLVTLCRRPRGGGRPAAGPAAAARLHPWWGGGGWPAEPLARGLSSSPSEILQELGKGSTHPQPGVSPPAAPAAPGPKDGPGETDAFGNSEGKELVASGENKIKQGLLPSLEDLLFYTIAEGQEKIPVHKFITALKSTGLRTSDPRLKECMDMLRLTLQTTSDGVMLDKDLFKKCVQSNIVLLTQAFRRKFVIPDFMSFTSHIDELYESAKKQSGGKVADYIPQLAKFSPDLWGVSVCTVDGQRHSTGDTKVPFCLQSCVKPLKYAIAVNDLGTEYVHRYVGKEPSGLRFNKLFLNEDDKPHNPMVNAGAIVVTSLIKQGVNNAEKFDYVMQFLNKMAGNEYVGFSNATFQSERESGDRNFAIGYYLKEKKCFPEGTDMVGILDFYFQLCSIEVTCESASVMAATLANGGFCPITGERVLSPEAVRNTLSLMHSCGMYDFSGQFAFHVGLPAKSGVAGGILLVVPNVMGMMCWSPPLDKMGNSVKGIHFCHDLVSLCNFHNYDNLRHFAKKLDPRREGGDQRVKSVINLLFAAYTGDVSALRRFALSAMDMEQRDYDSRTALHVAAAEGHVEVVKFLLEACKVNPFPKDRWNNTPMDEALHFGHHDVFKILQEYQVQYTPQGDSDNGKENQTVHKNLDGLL
# Sequence of M-phase phosphoprotein 8 (Homo sapiens) (Q99549 whole entry, looked up): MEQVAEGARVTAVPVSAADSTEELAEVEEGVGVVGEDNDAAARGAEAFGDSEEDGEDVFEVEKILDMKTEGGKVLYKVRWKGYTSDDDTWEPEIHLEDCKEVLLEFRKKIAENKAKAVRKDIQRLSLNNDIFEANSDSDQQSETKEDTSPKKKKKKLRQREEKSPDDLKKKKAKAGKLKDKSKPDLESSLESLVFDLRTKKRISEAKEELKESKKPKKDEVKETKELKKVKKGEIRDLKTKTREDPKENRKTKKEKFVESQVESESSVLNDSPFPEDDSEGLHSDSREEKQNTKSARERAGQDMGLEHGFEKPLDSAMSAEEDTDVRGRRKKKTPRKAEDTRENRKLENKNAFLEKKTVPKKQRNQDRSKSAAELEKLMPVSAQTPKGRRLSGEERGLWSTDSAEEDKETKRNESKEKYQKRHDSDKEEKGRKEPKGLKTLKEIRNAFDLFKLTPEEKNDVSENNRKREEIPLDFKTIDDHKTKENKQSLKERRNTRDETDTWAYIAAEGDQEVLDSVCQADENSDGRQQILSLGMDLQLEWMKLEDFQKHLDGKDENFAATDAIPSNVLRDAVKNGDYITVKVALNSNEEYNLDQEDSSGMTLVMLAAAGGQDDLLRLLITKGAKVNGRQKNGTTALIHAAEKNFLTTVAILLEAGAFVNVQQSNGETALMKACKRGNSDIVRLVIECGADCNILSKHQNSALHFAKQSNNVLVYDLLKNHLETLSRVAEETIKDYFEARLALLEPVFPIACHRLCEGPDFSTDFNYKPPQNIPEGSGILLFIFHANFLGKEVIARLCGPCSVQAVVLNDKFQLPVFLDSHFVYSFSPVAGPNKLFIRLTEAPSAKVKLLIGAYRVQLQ
smiles,measurement,setting,value
CN(C)c1ccc2cc(C(=O)N[C@@H](CCCN=C(N)CCl)C(=O)NCc3ccccc3)ccc2c1,Potency,[1],34.3 µM (active)
same,Potency,[2],inactive
same,"activity change, negative = inhibition",[3],-26.4%
Nc1ccc(N=Nc2ccc(-c3ccc(N=Nc4c(S(=O)(=O)O)cc5cc(S(=O)(=O)O)c(N=Nc6ccccc6)c(O)c5c4N)cc3)cc2)c(N)c1,Potency,[4],inactive
CCOc1cc2c(c(F)c1OCC)C(=N)N(CC(=O)c1cc(N3CCOCC3)c(OC)c(C(C)(C)C)c1)C2,Potency,[1],24.3 µM (active)
same,Potency,[4],9.68 µM (active)
same,Potency,[3],35.5 µM (active)
CC12C(=O)OC(=O)C1(C)C1CCC2O1 (stereo unspecified),Potency,[5],9.27 µM (active)
same,Potency,[6],4.65 µM (active)
same,Potency,[7],10 µM (active)
same,Potency,[8],inactive
same,outcome,[9],inactive
same,outcome,[10],inactive
same,Potency,[1],11.2 µM (active)
COc1c(O)c(=O)n2c3ccccc3c3ccnc1c32,Potency,[4],inactive
CCC[C@H](N[C@@H](C)C(=O)N1[C@@H]2CCCC[C@H]2C[C@H]1C(=O)O)C(=O)OCC,Potency,[1],inactive
same,Potency,[2],inactive
same,"activity change, negative = inhibition",[3],1.44%
CC(=O)/C=C1\C(=O)N(C)c2ccccc21,outcome,[9],inactive
same,Potency,[1],inactive
COc1ccc(C(=O)/C=C/c2ccc(OC)cc2OC)c(O)c1,Potency,[1],inactive
same,Potency,[4],inactive
COc1ccc(CCOC2OC(CO)C(OC(=O)/C=C/c3ccc(O)c(OC)c3)C(O[C@H]3O[C@@H](C)[C@H](O)[C@@H](O)[C@H]3O)C2O)cc1O (stereo partly specified),Potency,[1],inactive
same,Potency,[4],inactive
CC(=O)O[C@H]1[C@H]2O[C@]23[C@@H]2CC[C@]4(O)C[C@@H](O)CC[C@]4(C)C2CC[C@]3(C)[C@H]1c1ccc(=O)oc1 (stereo partly specified),Potency,[4],0.316 µM (active)
O=C(CC(O)CCc1ccccc1)c1ccc(O)cc1 (stereo unspecified),Potency,[4],inactive

# Reference: PubChem BioAssay (NCATS)
